“And” between values parts separate entries of the source, which are not always exact repeats. Equal values may be shown once. Among all 5,500 compounds or so, about 2,000 (36%) were called active. Not shown: some 18% with an inconclusive outcome. Rule as the data show it: active = normalized growth mostly below about 0.91 (no sharp cut-off); inconclusive = no clear call, values can overlap the other calls; inactive = mostly above about 0.92. The list shows a part of the results.
Experiment: chemical genetic growth profiling, strain panel (AID 1159580);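 also: tested at 20 µM; growth read once vehicle control cultures reached saturation at 30 °C; 1 = growth at the plate median or of vehicle wells; lower values mean less growth of the strain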
Details: S. cerevisiae deletion strains, growth OD

Measured: normalized growth

COc1ccc2c(c1)OC/C(=C\c1ccc(OC)c(O)c1)C2=O
active: locus YAL013W, strain DEP1, stronger effect = lower value 0.72 | locus YAL026C, strain drs2, stronger effect = lower value 0.865 | locus YBL061C, strain skt5, stronger effect = lower value 0.905 | locus YBR009C, strain hhf1, stronger effect = lower value 0.781 | locus YBR021W, strain FUR4, stronger effect = lower value 0.796 | locus YBR023C, strain chs3, stronger effect = lower value 0.88 | locus YBR231C, strain swc5, stronger effect = lower value 0.8 | locus YBR279W, strain paf1, stronger effect = lower value 0.912 | locus YCL011C, strain gbp2, stronger effect = lower value 0.857 | locus YCL016C, strain dcc1, stronger effect = lower value 0.881 | locus YCL029C, strain bik1, stronger effect = lower value 0.772 | locus YCL069W, strain vba3, stronger effect = lower value 0.878 | locus YDL035C, strain GPR1, stronger effect = lower value 0.818 | locus YDL074C, strain BRE1, stronger effect = lower value 0.534 | locus YDL101C, strain DUN1, stronger effect = lower value 0.665 | locus YDL192W, strain arf1, stronger effect = lower value 0.748 | locus YDR101C, strain arx1, stronger effect = lower value 0.855 | locus YDR137W, strain rgp1, stronger effect = lower value 0.705 | locus YDR150W, strain NUM1, stronger effect = lower value 0.894 | locus YDR159W, strain sac3, stronger effect = lower value 0.8 | locus YDR162C, strain NBP2, stronger effect = lower value 0.475 | locus YDR297W, strain sur2, stronger effect = lower value 0.864 | locus YDR318W, strain mcm21, stronger effect = lower value 0.574 | locus YDR334W, strain swr1, stronger effect = lower value 0.894 | locus YDR388W, stronger effect = lower value 0.913 | locus YDR392W, strain spt3, stronger effect = lower value 0.206 | locus YDR502C, strain sam2, stronger effect = lower value 0.69 | locus YEL003W, strain gim4, stronger effect = lower value 0.806 | locus YEL061C, strain CIN8, stronger effect = lower value 0.623 | locus YER015W, strain faa2, stronger effect = lower value 0.874 | locus YER110C, stronger effect = lower value 0.79 | locus YER155C, strain BEM2 (second series), stronger effect = lower value 0.448 | locus YER155C, strain BEM2, stronger effect = lower value 0.301 | locus YER167W, strain BCK2, stronger effect = lower value 0.816 | locus YGL078C, strain dbp3, stronger effect = lower value 0.878 | locus YGL086W, strain mad1, stronger effect = lower value 0.517 | locus YGL173C, strain kem1, stronger effect = lower value 0.878 | locus YGL227W, strain vid30, stronger effect = lower value 0.813 | locus YGL240W, strain doc1, stronger effect = lower value 0.795 | locus YGL248W, strain PDE1, stronger effect = lower value 0.603 | locus YGL253W, strain hxk2, stronger effect = lower value 0.8 | locus YGR078C, strain PAC10, stronger effect = lower value 0.487 | locus YGR135W, strain pre9, stronger effect = lower value 0.684 | locus YGR229C, strain SMI1, stronger effect = lower value 0.386 | locus YGR252W, strain gcn5, stronger effect = lower value 0.545 | locus YHR013C, strain ard1, stronger effect = lower value 0.783 | locus YHR027C, strain rpn1, stronger effect = lower value 0.909 | locus YHR079C, strain IRE1 (second series), stronger effect = lower value 0.831 | locus YHR094C, strain hxt1, stronger effect = lower value 0.812 | locus YHR129C, strain ARP1, stronger effect = lower value 0.516 | locus YHR142W, strain chs7, stronger effect = lower value 0.727 | locus YHR200W, strain rpn10, stronger effect = lower value 0.864 | locus YIL066C, strain RNR3, stronger effect = lower value 0.665 | locus YIL073C, strain SPO22, stronger effect = lower value 0.631 | locus YIL125W, strain kgd1, stronger effect = lower value 0.916 | locus YIR030C, strain dcg1, stronger effect = lower value 0.854 | locus YJL095W, strain BCK1 (second series), stronger effect = lower value 0.899 | locus YJL129C, strain trk1, stronger effect = lower value 0.776 | locus YJL164C, strain tpk1, stronger effect = lower value 0.876 | locus YJL166W, strain qcr8, stronger effect = lower value 0.654 | locus YJL187C, strain SWE1 (second series), stronger effect = lower value 0.773 | locus YJR043C, strain POL32, stronger effect = lower value 0.731
0.399 (active) and 0.978 (inactive): locus YHR030C, strain SLT2, stronger effect = lower value
inactive: locus YAL021C, strain ccr4, stronger effect = lower value 0.985 | locus YAL030W, strain snc1, stronger effect = lower value 0.935 | locus YBR171W, strain sec66, stronger effect = lower value 0.919 | locus YBR229C, strain ROT2, stronger effect = lower value 0.967 | locus YCR088W, strain abp1, stronger effect = lower value 0.954 | locus YDL005C, strain med2, stronger effect = lower value 0.984 | locus YDL040C, strain nat1, stronger effect = lower value 0.953 | locus YDL185W, strain tfp1, stronger effect = lower value 0.909 | locus YDR001C, strain nth1, stronger effect = lower value 0.953 | locus YDR069C, strain doa4, stronger effect = lower value 0.97 | locus YDR195W, strain ref2 1.11 | locus YDR335W, strain msn5, stronger effect = lower value 0.943 | locus YEL037C, strain rad23, stronger effect = lower value 0.954 | locus YEL061C, strain CIN8 (second series), stronger effect = lower value 0.935 | locus YER016W, strain bim1, stronger effect = lower value 0.949 | locus YER111C, strain swi4, stronger effect = lower value 0.964 | locus YFR010W, strain ubp6, stronger effect = lower value 0.944 | locus YGL167C, strain pmr1, stronger effect = lower value 0.947 | locus YHR079C, strain IRE1, stronger effect = lower value 0.968 | locus YJL092W, strain hpr5, stronger effect = lower value 0.94 | locus YJL115W, strain asf1, stronger effect = lower value 0.953 | locus YJL134W, strain LCB3, stronger effect = lower value 0.949 | locus YJL154C, strain vps35, stronger effect = lower value 0.969 | locus YJL168C, strain set2, stronger effect = lower value 0.948
0.262 (active) and 0.961 (inactive): locus YJL095W, strain BCK1, stronger effect = lower value
